{"source": "PubChem BioAssay AID488890", "about": "(Southern Research Specialized Biocontainment Screening …, 2010)", "note": "Hit rate of the full screen: of about 320,000 compounds, about 1,300 (0.41%) were called active. Another 3% or so got no clear call; they are omitted. No rule for the calls is given here. Not all results are given here. Measured potencies and affinities stand elsewhere."}
{"assay": "growth inhibition of non-replicating M. tuberculosis (AID 488890);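 also: plate controls were DMSO cells for no effect and high antibiotic wells for full effect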", "settings": "Mycobacterium tuberculosis non-replicating, at 25 µM, stronger effect = higher value", "units": {"inhibition": "%"}}
{"molecule": "O=C(O)c1cc2c(N3CCC(Cc4ccccc4)CC3)ncnc2s1", "inhibition": 11.8}
{"molecule": "c1ccc2c(Cn3ccnc3)cccc2c1", "inhibition": -22.3}
{"molecule": "CC(C)C[C@H]1CN=C(Nc2ccccc2)N1CCC1CCCCC1", "inhibition": 25.8}
{"molecule": "NC1=NC[C@H](Cc2ccc(O)cc2)N1CCc1cccc(F)c1", "inhibition": 1.77}
{"molecule": "CC(C)C[C@H]1CN=C(Nc2ccccc2)N1CCC1CCCC1", "inhibition": 65.2}
{"molecule": "NC1=NC[C@@H](Cc2ccc(O)cc2)N1CCc1cccc2ccccc12", "inhibition": 64.2}
{"molecule": "NC1=NC[C@H](Cc2ccccc2)N1CC1CCCCC1", "inhibition": 17}
{"molecule": "CN(C)C1=NC[C@H](Cc2ccccc2)N1CCCC1CCCC1", "inhibition": 77}
{"molecule": "CCC(=O)N1CCc2cc(S(=O)(=O)N3CCN(c4cc(C)ccc4C)CC3)ccc21", "inhibition": -5.69}
{"molecule": "COc1ccc(-c2cn3nc(C)c(C)nc3n2)cc1OC", "inhibition": -17}
{"molecule": "Cc1nnc(Sc2c(-c3ccccc3)c3ccc(Cl)cc3[nH]c2=O)s1", "inhibition": 31.4}
{"molecule": "O=C(Nc1nnc(C2=COCCO2)o1)c1ccc(S(=O)(=O)N2CCCC2)cc1", "inhibition": 6.48}
{"molecule": "CN(C)c1ccc(C(=O)Nc2nnc(C3=COCCO3)o2)cc1", "inhibition": -3.42}
{"molecule": "CC(=O)Nc1nnc(C2=COCCO2)o1", "inhibition": 3.17}
{"molecule": "COc1ccc(C(=O)Nc2nnc(C3=COCCO3)o2)cc1OC", "inhibition": -10.9}
{"molecule": "COc1cc(C(=O)Nc2nnc(C3=COCCO3)o2)cc(OC)c1OC", "inhibition": -6.31}
{"molecule": "CS(=O)(=O)c1cccc(C(=O)Nc2nnc(C3=COCCO3)o2)c1", "inhibition": 22.2}
{"molecule": "O=C(O)CN1C(=O)c2cccc3c(Br)ccc1c23", "inhibition": 2.53}
{"molecule": "CCOC(=O)Cn1nnnc1CN(CCc1ccccc1)Cc1cc2cc(CC)ccc2[nH]c1=O", "inhibition": -14.2}
{"molecule": "COc1ccc(Nc2nc3cc(C)ccc3cc2C#N)c(OC)c1", "inhibition": -16.1}
{"molecule": "Cc1cc(NC(=O)Cn2nnc3sc4c(c3c2=O)CCCC4)no1", "inhibition": 9.47}
{"molecule": "CCCn1c(C(C)NC(=O)c2ccccc2)n[nH]c1=S", "note": "(configuration not stated)", "inhibition": 13.1}
{"molecule": "COc1cccc(-c2ccc(NC(=O)C3CCCN(Cc4nccn4C)C3)cc2)c1", "note": "(configuration not stated)", "inhibition": 58}
{"molecule": "O=C(Nc1cc(Cl)ccc1-n1cncn1)c1cc(F)c(F)c(F)c1F", "inhibition": 14}
{"molecule": "COc1cc(/C=C2\\SC(=O)N(CC(=O)Nc3ccc(C)cc3)C2=O)cc(Cl)c1OCC(=O)O", "inhibition": 12.1}
{"molecule": "O=C(CCNC(=O)c1ccc([N+](=O)[O-])cc1)NCc1cccs1", "inhibition": -8.88}
{"molecule": "Cc1ccc(CC(=O)NCCCc2ccccc2)cc1", "inhibition": 21.6}
{"molecule": "CCCCNC(=O)Cc1ccc(Br)cc1", "inhibition": 74}
{"molecule": "O=C(NCc1cccs1)c1ccccc1", "inhibition": 64.8}
{"molecule": "O=C(NCCNC(=O)c1ccc(Br)o1)c1ccc(Br)o1", "inhibition": -3.49}
{"molecule": "O=C(NCCCCc1ccccc1)c1ccc(Br)o1", "inhibition": 45.4}
{"molecule": "O=C(NCC1CCN(C(=O)c2ccc([N+](=O)[O-])cc2)CC1)c1ccc([N+](=O)[O-])cc1", "inhibition": 4.24}
{"molecule": "O=C(NCC1CCCCC1)c1cccc([N+](=O)[O-])c1", "inhibition": 69.2}
{"molecule": "C=CCC[C@@H](Cc1ccc(F)cc1)C(=O)OC[C@@H](Cc1c[nH]c2ccccc12)NC(=O)[C@H](CC=C)CC(=O)N[C@H](CO)Cc1ccccc1", "inhibition": -0.91}
{"molecule": "CCCCOc1ccc(C(=O)OCC(=O)c2c(N)n(C)c(=O)n(C)c2=O)cc1", "inhibition": 27.4}
{"molecule": "O=C(NCCCn1ccnc1)c1cccc(Br)c1", "inhibition": -17.6}
{"molecule": "COCC(=O)Nc1nc2n(n1)C(c1ccccc1Cl)CC(c1ccc(OC)cc1)N2", "note": "(configuration not stated)", "inhibition": 24.1}
{"molecule": "COC(=O)c1ccc(CS(=O)(=O)c2ccccc2C)o1", "inhibition": 2.59}
{"molecule": "CCCn1c(N)c(C(=O)CSc2nc3ccccc3c(=O)n2Cc2ccccc2)c(=O)[nH]c1=O", "inhibition": 21}
{"molecule": "COc1ccc(/C=N/NC(=O)c2ccn[nH]2)cc1Cn1cc([N+](=O)[O-])cn1", "inhibition": -4.11}
{"molecule": "O=C(Nc1ccc(Cl)cn1)c1cc2c(s1)-c1ccccc1OC2", "inhibition": 27.1}
{"molecule": "O=C(O)c1ccc(CNC(=O)c2ccc(Br)o2)cc1", "inhibition": 21.4}
{"molecule": "O=C(CNC(=O)c1ccco1)NC1CCCCCC1", "inhibition": 5.43}
{"molecule": "O=C(CNC(=O)c1ccc(Br)o1)NCc1ccc(F)cc1", "inhibition": 23.3}
{"molecule": "O=C(NCc1ccccc1)c1ccc(Br)o1", "inhibition": 77.6}
{"molecule": "O=C(NCCNC1CCCCC1)c1ccco1", "inhibition": -9.39}
{"molecule": "O=C(NCc1ccncc1)c1ccc(Br)o1", "inhibition": 12.8}
{"molecule": "C=CCn1c(O)c(C(CC)=Nc2cc(OC)ccc2OC)c(=O)[nH]c1=O", "inhibition": 7.07}
{"molecule": "CCNC(=S)NNC(=O)c1ccccc1OC(F)F", "inhibition": -5.06}
{"molecule": "COc1ccc(CC(C(=O)Nc2ccc(OC)cc2)c2nn[nH]n2)cc1", "note": "(configuration not stated)", "inhibition": 8.92}
{"molecule": "Cc1cc(=O)oc2cc(NC(=S)NCc3cccnc3)ccc12", "inhibition": -4.07}
{"molecule": "CCCC(=O)c1cc2c(cc1NC(=O)c1ccccc1F)OCCO2", "inhibition": 4.71}
{"molecule": "CC(=O)N1CCc2c(sc3c2c(=O)n(-c2ccccc2)c(=O)n3Cc2ccccc2Cl)C1", "inhibition": -8.11}
{"molecule": "O=C(NCCCn1ccnc1)Nc1ccc2c(c1)OCO2", "inhibition": -2.69}
{"molecule": "Cc1cc(C)c(-c2csc(NC(=O)C3=COCCO3)n2)c(C)c1", "inhibition": 34.2}
{"molecule": "Cc1cc(C)c(NC(=O)C2=COCCO2)c(C)c1", "inhibition": -16.1}
{"molecule": "Cc1nc(-c2ccc(-n3nncc3-c3ccco3)cc2)cs1", "inhibition": 58.1}
{"molecule": "Cc1ccc(C(=O)O/N=C(\\N)Cc2cccs2)c(Cl)c1", "inhibition": 60.4}
{"molecule": "C#CCOCCOCCOCCNc1nc(N2CCN(C(=O)[C@H](CCC(=O)O)n3cc(C(N)CC(C)C)nn3)CC2)nc(N2CCN(C(=O)[C@H](CCC(=O)O)n3cc(C(N)[C@H](C)CC)nn3)CC2)n1", "note": "(some centres not stated)", "inhibition": -2.67}
{"molecule": "CCc1nc(CN2CCN(c3cc(C(F)(F)F)ccn3)CC2)c(C)[nH]1", "inhibition": 20.5}
{"molecule": "CCCCN(CC)CCCNC(=O)c1cc2c(-c3ccc(OC)c(OC)c3)nn(C)c2s1", "inhibition": 34.8}
{"molecule": "CCN(CC)CCNC(=O)c1cc2c(-c3ccc(Cl)cc3)nn(C)c2s1", "inhibition": 67.4}
{"molecule": "Cc1nc(C(=O)N(C)C)nn1-c1ccc(Cl)cc1Cl", "inhibition": -3}
{"molecule": "COc1ccc(NC(=O)C2=Cc3ccccc3OC2)cc1", "inhibition": 76.7}
{"molecule": "COc1ccc(C(CNC(=O)CSc2ccc(Br)cc2C)N2CCOCC2)cc1", "note": "(configuration not stated)", "inhibition": 7.11}
{"molecule": "CCN1C(=O)/C(=C\\N(C(C)=O)c2ccccc2)OC1=S", "inhibition": 6.17}
{"molecule": "CCc1nc(N(CC)CC)c2oc3ccccc3c2n1", "inhibition": 25.6}
{"molecule": "c1ccc(Oc2nc(-c3cccnc3)nc3ccccc23)cc1", "inhibition": 18.6}
{"molecule": "Cc1ccc(Oc2nc(-c3cccnc3)nc3ccccc23)c([N+](=O)[O-])n1", "inhibition": -3.06}
{"molecule": "Fc1ccc(F)c(NC2=NCCCCC2)c1", "inhibition": -19}
{"molecule": "O=C(NNC1=C(C(=O)C(F)(F)F)CCC1)c1cccnc1", "inhibition": -16.6}
{"molecule": "COc1ccccc1C(=O)NNC1=C(C(=O)C(F)(F)F)CCC1", "inhibition": 77.4}
{"molecule": "O=C(NNC1=C(C(=O)C(F)(F)F)CCC1)c1cccc(O)c1", "inhibition": 58.3}
{"molecule": "O=C(NNC1=C(C(=O)C(F)(F)F)CCC1)c1ccncc1", "inhibition": 56.2}
{"molecule": "Cc1ccc(CNC(=O)CN(c2ccc(C(C)C)cc2)S(=O)(=O)c2c(C)noc2C)cc1", "inhibition": 7.31}
{"molecule": "Cc1ccsc1/C=N/NC(=O)Cn1nc(C)c([N+](=O)[O-])c1C", "inhibition": -14.9}
{"molecule": "COc1ccccc1N1C[C@@H]2C[C@@H](c3ccco3)N3CCC[C@@]23C1=O", "inhibition": 14.9}
{"molecule": "COC(=O)C1=C(N)Oc2cc(C)n(CC3CCCO3)c(=O)c2C1c1ccccc1", "note": "(configuration not stated)", "inhibition": 2.48}
{"molecule": "Cc1ccnc(NC(=O)C2CCN(S(=O)(=O)c3cccc4nonc34)CC2)c1", "inhibition": 9.48}
{"molecule": "Cc1ccccc1NC(=O)c1cccc(S(=O)(=O)Nc2cccc(C(=O)O)c2)c1", "inhibition": 19.2}
{"molecule": "CC1(C)Oc2ccc(C(=O)NN)cc2NC1=O", "inhibition": 9.35}
{"molecule": "CC1=C/C(=C\\c2ccc3c(c2)OCO3)C(=O)S1", "inhibition": 31.9}
{"molecule": "COc1ccc(/C=C2\\N=C(SC)SC2=O)cc1OC", "inhibition": 76.1}
{"molecule": "CCOc1ccc(N=CC2=C(O)CC(C)(C)CC2=O)cc1", "inhibition": 31.2}
{"molecule": "CC1(C)CC(=O)C(C=Nc2ccc(N)cc2)=C(O)C1", "inhibition": 23.2}
{"molecule": "CCOc1cc(C2NCc3ccccc3-n3cccc32)ccc1OC", "note": "(configuration not stated)", "inhibition": 1.16}
{"molecule": "O=C1CN(C(=O)COC(=O)CCC(=O)c2ccc(Cl)cc2)c2ccccc2N1", "inhibition": 16.1}
{"molecule": "COc1ccc(CNCc2ccc3ccccc3c2)c(OC)c1", "inhibition": 23.2}
{"molecule": "COc1cccc(CNCc2ccc(OC)cc2OC)c1", "inhibition": 16.2}
{"molecule": "COc1ccc(C)cc1NC(=O)c1sc2ncn(CC(=O)N3CCCCC3)c(=O)c2c1C", "inhibition": -1.26}
{"molecule": "Cc1nc2ccc(NC(=O)c3ccc(C)c(S(=O)(=O)N4CCOCC4)c3)cc2s1", "inhibition": 29.1}
{"molecule": "CCN1CCC(O)(c2ccccc2)C(C(=O)c2ccccc2)C1", "note": "(configuration not stated)", "inhibition": 3.22}
{"molecule": "OC(c1ccccc1)C1CN(Cc2ccccc2)CCC1(O)c1ccccc1", "note": "(configuration not stated)", "inhibition": 16.7}
{"molecule": "OC1(c2ccccc2)CCN(Cc2ccccc2)CC1", "inhibition": -5.95}
{"molecule": "CC1C(C)C(O)(c2ccccc2)CCN1C", "note": "(configuration not stated)", "inhibition": -18.2}
{"molecule": "O=C(NCc1ccco1)[C@@H]1CSC2c3ccccc3C(=O)N21", "note": "(some centres not stated)", "inhibition": -2.9}
{"molecule": "CCCN(CC(=O)Nc1ccccc1OC)C(=O)c1ccc(=O)[nH]c1", "inhibition": -2.3}
{"molecule": "NC(=O)C1CCN(C(=S)c2ccc(-c3ccc(Br)cc3)o2)CC1", "inhibition": 76.2}
{"molecule": "CN1CCN(c2ccc(NC(=O)c3ccc(Br)o3)cc2)CC1", "inhibition": -1.79}
{"molecule": "CN1CCN(c2ccccc2NC(=O)c2ccc(-c3ccc(Br)cc3)o2)CC1", "inhibition": 7.26}
{"molecule": "CN1CCN(c2ccc(NC(=O)c3ccc(-c4ccccc4F)o3)cc2)CC1", "inhibition": 79.5}
{"molecule": "CS(=O)(=O)N1CCN(c2ccc(NC(=O)c3ccc(-c4ccc(Cl)cc4)o3)cc2)CC1", "inhibition": -19.8}
{"molecule": "S=C(c1ccc(-c2ccc(Br)cc2)o1)N1CCOCC1", "inhibition": 74}
{"molecule": "COC(=O)c1ccccc1NC(=O)CSc1ccc(C)cc1", "inhibition": 66.9}
{"molecule": "Cc1onc(-c2c(Cl)cccc2Cl)c1C(=O)NC(=S)Nc1sc2c(c1C(N)=O)CCC(C)C2", "note": "(configuration not stated)", "inhibition": 1.7}
{"molecule": "Cc1ccccc1C(=O)NC(=S)NC1CCSC1=O", "note": "(configuration not stated)", "inhibition": 6.25}
{"molecule": "COc1ccc(NS(=O)(=O)c2ccc(NC(=S)NC(=O)c3ccc(Br)cc3)cc2)nn1", "inhibition": 52.8}
{"molecule": "CSCCC(NC(N)=O)C(=O)Nc1ccc(C)cc1", "note": "(configuration not stated)", "inhibition": -6.3}
{"molecule": "Cc1ccc2cc3c(nc2c1)N(c1ccccc1)CC3", "inhibition": -3.46}
{"molecule": "COc1ccc2cc3c(nc2c1)OCC3", "inhibition": 52}
{"molecule": "CCOC(=O)NC(=O)/C(N=Nc1cccc(C(F)(F)F)c1)=C(\\C)O", "inhibition": 22.5}
{"molecule": "COc1ccc(NC(=O)COC(=O)CN2C(=O)C3CC=CCC3C2=O)c([N+](=O)[O-])c1", "note": "(configuration not stated)", "inhibition": 3.95}
